High-throughput results deposited in PubChem by National Center for Advancing Translational Sciences (NCATS).
IL-1B inflam inh = blocks inflammasome-driven IL-1 beta release | THP-1 LPS/ATP IL-1B secretion, AlphaLISA, 16 h; active compounds read low | activity change, % at 57.5 µM | 360,000 compounds, 4.7% hits | AID 743279; in the data active = activity change below about -50%; inconclusive = mostly about -30% to -49%; also: % is scaled to controls: 0 for no effect and ±100 for the full control effect
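THP-1 cells pretreated 1 hr with compounds (up to 57.5 uM final), then stimulated with LPS (250 ng/mL final) plus ATP (1.25 mM final); secreted IL-1B measured by AlphaLISA after 16 hr, decreased signal indicating inhibition.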
D3 antag = D3 dopamine receptor (human) antagonism. D3R cells, DiscoveRx beta-arrestin luminescence, antagonist mode; active compounds read low. max response, negative = inhibition, %. 360,000 compounds, 2.5% hits. AID 652054; in the data active = max response below about -50%; inconclusive = no clear call, values can overlap the other calls; also: % is scaled to controls: 0 for no effect and ±100 for the full control effect
Target sequence (P35462 whole entry, looked up): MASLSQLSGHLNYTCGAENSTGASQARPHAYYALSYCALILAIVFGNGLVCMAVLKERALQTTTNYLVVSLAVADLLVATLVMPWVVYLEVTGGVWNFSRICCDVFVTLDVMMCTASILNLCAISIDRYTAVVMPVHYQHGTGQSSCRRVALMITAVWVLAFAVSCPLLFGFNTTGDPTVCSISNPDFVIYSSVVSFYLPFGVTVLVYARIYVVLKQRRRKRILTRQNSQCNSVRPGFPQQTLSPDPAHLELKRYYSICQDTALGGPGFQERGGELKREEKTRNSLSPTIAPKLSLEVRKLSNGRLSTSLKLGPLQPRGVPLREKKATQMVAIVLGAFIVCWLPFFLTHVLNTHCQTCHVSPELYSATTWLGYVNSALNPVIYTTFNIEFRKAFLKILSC
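Cells expressing the human receptor were seeded at 1500 cells/well, incubated overnight at 37 degrees C in 5% CO2, then exposed to library compounds with dopamine controls for 90 minutes at 37 degrees C before luminescent detection.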
DT40 TDP1 no CPT = qHTS for Inhibitors of human tyrosyl-DNA phosphodiesterase 1 (TDP1): qHTS in cells in absence of CPT; DT40 Tdp1-/- hTDP1 cells, no CPT, ATP luminescence, 48 h; Potency, µM (doses to about 46.2 µM), without a hit: top-dose activity change, negative = growth inhibition, actives largely listed as inhibitors; 420,000 compounds, 15% hits; AID 686978, 2013; also: potency is read from the fitted curve at half-maximal effect; % is scaled to controls: 0 for no effect and ±100 for the full control effect; nearly all actives have a fitted effect of over 55% in size
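Chicken DT40 Tdp1-/- cells complemented with human TDP1, screened without camptothecin (DMSO vehicle only), 400 cells/well. Compounds pin-transferred, cells incubated at 37 °C for at least 48 hr. Growth read as ATP-dependent luminescence (CellTiter-Glo, 30 min at RT).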
TDP1 cell CPT = growth inhibition of DT40 Tdp1-/-;hTDP1 cells with camptothecin (screen for TDP1 inhibitors). 420,000 compounds, 12% hits. Potency, µM (titrated, usually from 46.2 µM), without a hit: at the highest dose activity change, negative = growth inhibition, hits mostly inhibitors. AID 686979. chicken DT40 Tdp1-/-;hTDP1 cells + 20 nM CPT, ATP luminescence, 48 h; also: potency is read from the fitted curve at half-maximal effect; % is scaled to controls: 0 for no effect and ±100 for the full control effect; nearly all actives have a fitted effect of over 55% in size
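Cell growth measured by CellTiter-Glo luminescence after a minimum 48 h, 37 C compound exposure with 20 nM CPT in Tdp1-knockout DT40 cells stably expressing hTDP1, seeded 400/well; qHTS titration format.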
ClpP mod = qHTS Assay for Activators of ClpP; 340,000 compounds, 1.9% hits; purified B. subtilis ClpP, FRET peptide cleavage, 20 min; Potency, µM (titrated, usually from 57.5 µM), for the others: at the highest dose activity change, negative = active; AID 651965, 2013; active = well fitted falling curve with a large enough effect; inconclusive = small, poorly fitted or top-dose-only effect; inactive = no such curve, though single readings can be large or run the other way; also: potency is read from the fitted curve at half-maximal effect; the source files actives as falling curves though it sought activators and does not explain the sign; nearly all actives have a fitted effect of over 65% in size
Target sequence (P80244 whole entry, looked up): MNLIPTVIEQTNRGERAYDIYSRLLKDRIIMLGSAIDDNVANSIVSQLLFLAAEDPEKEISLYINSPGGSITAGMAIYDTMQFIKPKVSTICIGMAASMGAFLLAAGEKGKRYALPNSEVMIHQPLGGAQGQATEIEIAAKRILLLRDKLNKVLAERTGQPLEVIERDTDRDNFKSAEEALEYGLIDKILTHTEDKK
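Buffer: 100 mM Tris/HCl pH8, 100 mM KCl, 0.05% low protease BSA, 2.5% glycerol, 0.01% Tween-20. ClpP 10 microg/mL final; 20 min RT; delta FRET normalized to ADEP and DMSO controls.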
D3 ag = agonists of human D3 dopamine receptor; 410,000 compounds, 0.58% hits; D3R DiscoveRx beta-arrestin cells, luminescence, 90 min; AID 652048; max activation, %; in the data active = max activation above about 30%; also: 0% is about no effect
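Cells at 1500/well, incubated overnight, then treated with pinned compounds (dopamine as control) for 90 min at 37 degrees C. DiscoveRx reagent added for 30 - 60 minutes at room temperature; luminescence read.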
* = called active by the depositor; [ ] = another dose, or the depositor's remark. In the library only some 21% were active in any assay of this set; here they are far more common. Unless noted, calls follow the shape of the dose curve; as a rule, active = well fitted inhibition curve with a large enough effect; inconclusive = small, poorly fitted or top-dose-only effect; inactive = flat fitted curve, though single readings scatter.

How did CCOC(=O)C1CCN(S(=O)(=O)c2cccc(-c3cn4cc(Cl)ccc4n3)c2)CC1 do in these assays?
IL-1B inflam inh: -1; D3 antag: -14; DT40 TDP1 no CPT: inconclusive; TDP1 cell CPT: -20%; ClpP mod: inconclusive; D3 ag: 10

How did COc1ccc(C(C)(NC(C)=O)c2nc(-c3ccc(F)cc3OC)cs2)cc1 (centres undefined) do in these assays?
IL-1B inflam inh: 11; D3 antag: 0; DT40 TDP1 no CPT: 13µM*; TDP1 cell CPT: 15µM*; ClpP mod: 1%; D3 ag: 0

Results for O=c1c(N2CCN(c3ccccc3)CC2)csc2ccc(Cl)cc12 ?
DT40 TDP1 no CPT: inconclusive; TDP1 cell CPT: inconclusive; ClpP mod: inconclusive; D3 ag: -15

Results for COc1ccc(-c2cc(C(=O)N(C)CC(=O)Nc3cccc(F)c3)c3ccccc3n2)cc1OC ?
IL-1B inflam inh: -2; D3 antag: 46; DT40 TDP1 no CPT: 21µM*; TDP1 cell CPT: 21µM*; ClpP mod: 4%; D3 ag: 4

Results for C=CCC(O)(CC=C)C(C)N (centres undefined) ?
IL-1B inflam inh: 1; D3 antag: 17; DT40 TDP1 no CPT: 0%; TDP1 cell CPT: 5%; ClpP mod: 0%; D3 ag: 1

What do the screens show for `Cc1cccc(C2=NOC(=O)/C2=C\c2ccccc2F)c1`?
IL-1B inflam inh: 26; D3 antag: -6; DT40 TDP1 no CPT: 2.6µM*; TDP1 cell CPT: -24%; ClpP mod: -12%; D3 ag: 0

Results for Cc1ccc(C(=O)NCC(c2cccs2)S(=O)(=O)c2cccs2)cc1 (centres undefined) ?
DT40 TDP1 no CPT: 9.2µM*; TDP1 cell CPT: 21µM*; ClpP mod: 0%; D3 ag: -5

Results for CC(C)(C)C1CCc2sc(-c3nnc(CCl)o3)cc2C1 (centres undefined) ?
IL-1B inflam inh: inconclusive; D3 antag: 11; DT40 TDP1 no CPT: inconclusive; TDP1 cell CPT: inconclusive; ClpP mod: 0%; D3 ag: 4

What do the screens show for `CCN(Cc1ccccc1)C(=O)Cn1c(=O)n(-c2ccc(C)c(C)c2)c(=O)c2c(C)c(C)sc21`?
DT40 TDP1 no CPT: inconclusive; TDP1 cell CPT: 21µM*; ClpP mod: -3%; D3 ag: -8

Results for Cc1cccc(-c2nc(CCNC(=O)c3ccccc3Br)cs2)c1 ?
DT40 TDP1 no CPT: 21µM*; TDP1 cell CPT: 18µM*; ClpP mod: 3%; D3 ag: -14

What do the screens show for `NS(=O)(=O)c1ccc2nc(-c3ccccc3)c(-c3ccccc3)nc2c1`?
IL-1B inflam inh: 8; D3 antag: 0; DT40 TDP1 no CPT: -8%; TDP1 cell CPT: -2%; ClpP mod: -29%; D3 ag: 13

Results for CC1(C)CC(/C=C/c2ccccc2)=Nc2ccccc2N1 ?
IL-1B inflam inh: -62*; D3 antag: -21; DT40 TDP1 no CPT: 21µM*; TDP1 cell CPT: 18µM*; ClpP mod: -1%; D3 ag: -5

Results for CCCCCC(=O)Nc1nc(C)c(-c2csc(Nc3cc(Cl)ccc3C)n2)s1 ?
IL-1B inflam inh: 6; D3 antag: 47; DT40 TDP1 no CPT: 18µM*; TDP1 cell CPT: inconclusive; ClpP mod: -15%; D3 ag: 14

Results for CC(=O)N1Cc2cc(C(=O)NCC(F)(F)F)nc(-c3cccc(-c4cc5ccccc5o4)c3)c2[C@H]1CCO ?
IL-1B inflam inh: 4; D3 antag: 1; DT40 TDP1 no CPT: -30%; TDP1 cell CPT: inconclusive; ClpP mod: inconclusive; D3 ag: -10

What do the screens show for `O=C1C=CC(=O)N1CCCCCCCCCCN1C(=O)C=CC1=O`?
IL-1B inflam inh: -87*; D3 antag: -100*; DT40 TDP1 no CPT: 1.3µM*; TDP1 cell CPT: 0.58µM*; D3 ag: -19

How did Cc1cccc(C)c1-n1nnnc1C(c1ccccc1OC(F)(F)F)N1CCN(C/C=C/c2ccccc2)CC1 (centres undefined) do in these assays?
IL-1B inflam inh: 32; D3 antag: -95*; DT40 TDP1 no CPT: 21µM*; TDP1 cell CPT: inconclusive; ClpP mod: -1%; D3 ag: -8

What do the screens show for `CCC(C)(C)OC(=O)N[C@@H](Cc1c[nH]c2ccccc12)C(=O)N[C@@H](CCSC)C(=O)N[C@@H](CC(=O)O)C(=O)N[C@@H](Cc1ccccc1)C(N)=O`?
DT40 TDP1 no CPT: -23%; TDP1 cell CPT: -6%; D3 ag: 10

What do the screens show for `CC[C@]12c3[nH]c4ccc(Cl)cc4c3CCN1C(=O)[C@@H](CC(=O)NCCc1ccccn1)C[C@@H]2C(=O)N1CCN(C(=O)c2ccco2)CC1`?
IL-1B inflam inh: 41; D3 antag: 4; DT40 TDP1 no CPT: inconclusive; TDP1 cell CPT: -27%; ClpP mod: -3%; D3 ag: 15

Results for O=C(NC(=S)N1CCN(Cc2ccccc2)CC1)c1ccco1 ?
IL-1B inflam inh: 27; D3 antag: 8; DT40 TDP1 no CPT: -16%; TDP1 cell CPT: -17%; D3 ag: 8

How did CCN(c1ccccc1)S(=O)(=O)c1cccc(C(=O)Nc2cccc(C)n2)c1 do in these assays?
IL-1B inflam inh: -4; D3 antag: -13; DT40 TDP1 no CPT: 21µM*; TDP1 cell CPT: 23µM*; ClpP mod: 0%; D3 ag: -3

How did C=C1C(=O)OC2C=C(CO)C3OC3C3OC3(C)CC(OC(=O)/C(=C/C)COC(C)=O)C12 (centres undefined) do in these assays?
IL-1B inflam inh: -101*; D3 antag: -81*; DT40 TDP1 no CPT: 1.8µM*; TDP1 cell CPT: 1.3µM*; ClpP mod: -1%; D3 ag: -15

What do the screens show for `Cc1c(C(=O)Nc2cccc(S(=O)(=O)N3CCCC3)c2)oc2ccccc12`?
IL-1B inflam inh: 0; D3 antag: 4; DT40 TDP1 no CPT: -28%; TDP1 cell CPT: inconclusive; ClpP mod: 9%; D3 ag: 3

How did Cc1ccc(Cc2nc3ccccc3nc2SCC(=O)NCCC(C)C)cc1 do in these assays?
DT40 TDP1 no CPT: inconclusive; TDP1 cell CPT: inconclusive; ClpP mod: 1%; D3 ag: 1

How did Cc1ccc(-c2nnc(SCC(=O)NCCN3C(=O)CSC3=O)n2C)cc1 do in these assays?
IL-1B inflam inh: 6; D3 antag: 6; DT40 TDP1 no CPT: 1%; TDP1 cell CPT: 8%; ClpP mod: -4%; D3 ag: 0

Results for C[C@H]1CN=C(Nc2ccccc2)N1CCC1CCCC1 ?
IL-1B inflam inh: 0; D3 antag: -25; DT40 TDP1 no CPT: 23µM*; TDP1 cell CPT: inconclusive; ClpP mod: -3%; D3 ag: -29
